Structures can show the parent of a compound that is named as a salt. ± gives the standard deviation of the averaged measurements.
Legend:
Assay in all cases: growth (OD600 after 10 h); higher = more growth (less inhibition)
[1] = test system: E. coli TESEC Alr+ wild-type control; conditions: compound 0.1 mM; raw OD600 reference: median of DMSO wells 0.241, cell-free background 0.041
Method: (§1)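 TESEC Mtb Alr E. coli, or the Alr+ wild-type control, in 384-well plates with Prestwick library compounds at 0.1 mM and 1% DMSO, across arabinose induction levels of 1E3 to 1E7 nM. Growth is read as OD600 after 10 h at 37 °C in triplicate biological replicates.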

E. coli TESEC Mtb Alr [2] = conditions: compound 0.1 mM
Method: as §1

E. coli TESEC Mtb Asd = conditions: compound 0.1 mM
Method: (§2)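 TESEC E. coli strains in which the native enzyme is deleted and replaced by arabinose-inducible Mtb Asd, DapB, CysH or TrpD, each grown in its selective medium. Strains were screened against the Prestwick library at 0.1 mM and 1% DMSO in 384-well format at low and high arabinose induction. Growth is read as OD600 after 10 h in triplicate.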

E. coli TESEC Mtb DapB = conditions: compound 0.1 mM
Method: as §2

[3] = test system: E. coli TESEC Alr+ wild-type control; conditions: compound 0.1 mM; raw OD600 reference: median of DMSO wells 0.49, cell-free background 0.052
Method: (§3)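 TESEC Mtb Alr E. coli (ΔaraC ΔtolC ΔentC Δalr ΔdadX, arabinose-inducible Mtb Alr) or the Alr+ wild-type control strain, grown in defined M9-fructose medium without D-alanine in 96-well plates with Prestwick library compounds at 0.1 mM and 1% DMSO. Low Alr induction is 0.1 µM arabinose and high induction is 10 mM arabinose.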

E. coli TESEC Mtb Alr [4] = conditions: compound 0.1 mM; remark: listed apart in the source
Method: as §3

[5] = arabinose 1000 nM, raw OD600 reference: median of DMSO wells 0.294, cell-free background 0.041
[6] = arabinose 10000 nM, raw OD600 reference: median of DMSO wells 0.264, cell-free background 0.041
[7] = arabinose 100000 nM, raw OD600 reference: median of DMSO wells 0.201, cell-free background 0.041
[8] = arabinose 1000000 nM, raw OD600 reference: median of DMSO wells 0.193, cell-free background 0.041
[9] = arabinose 10000000 nM, raw OD600 reference: median of DMSO wells 0.146, cell-free background 0.041
[10] = arabinose induction (level): High, raw OD600 reference: median of DMSO wells 0.331, cell-free background 0.041
[11] = arabinose induction (level): Low, raw OD600 reference: median of DMSO wells 0.417, cell-free background 0.041
[12] = arabinose induction (level): High, raw OD600 reference: median of DMSO wells […], cell-free background 0.041
[13] = arabinose induction (level): Low, raw OD600 reference: median of DMSO wells 0.227, cell-free background 0.041
[14] = arabinose 100 nM, raw OD600 reference: median of DMSO wells 0.413, cell-free background 0.052
[15] = arabinose 10000000 nM, raw OD600 reference: median of DMSO wells […], cell-free background 0.052

SMILES	growth [1]	growth (E. coli TESEC Mtb Alr [2]; [5])	growth (E. coli TESEC Mtb Alr [2]; [6])	growth (E. coli TESEC Mtb Alr [2]; [7])	growth (E. coli TESEC Mtb Alr [2]; [8])	growth (E. coli TESEC Mtb Alr [2]; [9])	growth (E. coli TESEC Mtb Asd; [10])	growth (E. coli TESEC Mtb Asd; [11])	growth (E. coli TESEC Mtb DapB; [12])	growth (E. coli TESEC Mtb DapB; [13])	growth [3]	growth (E. coli TESEC Mtb Alr [4]; [14])	growth (E. coli TESEC Mtb Alr [4]; [15])
CC(C(=O)O)c1cccc(C(=O)c2ccccc2)c1 (configuration not stated) [Ketoprofen]	0.227 ± 0.0059	0.249 ± 0.014	0.271 ± 0.012	0.172 ± 0.012	0.191 ± 0.0088	0.145 ± 0.0059	0.247 ± 0.013	0.335 ± 0.038	0.184 ± 0.018	0.248 ± 0.058	0.533 ± 0.084	0.428 ± 0.018	0.36 ± 0.005
CN(C(=O)C(Cl)Cl)c1ccc(OC(=O)c2ccco2)cc1 [Diloxanide furoate]	0.185 ± 0.0099	0.264 ± 0.018	0.256 ± 0.01	0.169 ± 0.0067	0.172 ± 0.0079	0.167 ± 0.004	0.366 ± 0.011	0.353 ± 0.024	0.2046 ± 0.0011	0.21 ± 0.02	0.609 ± 0.087	0.415 ± 0.016	0.374 ± 0.025
CC1(C)[C@@H](OC(=O)CCC(=O)O)CC[C@]2(C)[C@H]3C(=O)C=C4[C@@H]5C[C@@](C)(C(=O)O)CC[C@]5(C)CC[C@@]4(C)[C@]3(C)CC[C@@H]12 [Carbenoxolone disodium salt]	0.248 ± 0.007	0.275 ± 0.004	0.2609 ± 0.0019	0.319 ± 0.0044	0.213 ± 0.0028	0.201 ± 0.0016	0.325 ± 0.15	0.251 ± 0.006	0.196 ± 0.018	0.225 ± 0.012	0.426 ± 0.03	0.405 ± 0.019	0.37 ± 0.0045
COC(=O)C1=C(C)NC(C)=C(C(=O)OC2CCCN(Cc3ccccc3)C2)C1c1cccc([N+](=O)[O-])c1 (configuration not stated) [Benidipine hydrochloride]	0.184 ± 0.005	0.148 ± 0.005	0.177 ± 0.012	0.168 ± 0.011	0.107 ± 0.0056	0.119 ± 0.024	0.162 ± 0.0021	0.157 ± 0.0085	0.17 ± 0.022	0.192 ± 0.016	0.295 ± 0.015	0.353 ± 0.018	0.122 ± 0.028
CC1(C)[C@H](C(=O)O)N2C(=O)C[C@H]2S1(=O)=O [Sulbactam]	0.241 ± 0.0052	0.305 ± 0.0083	0.263 ± 0.0075	0.244 ± 0.009	0.202 ± 0.015	0.165 ± 0.01	0.39 ± 0.029	0.438 ± 0.016	0.2 ± 0.006	0.225 ± 0.025	0.533 ± 0.06	0.409 ± 0.0061	0.361 ± 0.011
CC(C)c1nc(CN(C)C(=O)N[C@H](C(=O)N[C@@H](Cc2ccccc2)C[C@H](O)[C@H](Cc2ccccc2)NC(=O)OCc2cncs2)C(C)C)cs1 [Ritonavir]	0.166 ± 0.0093	0.216 ± 0.015	0.221 ± 0.025	0.217 ± 0.012	0.114 ± 0.0092	0.159 ± 0.0028	0.245 ± 0.0089	0.15 ± 0.008	0.192 ± 0.013	0.25 ± 0.0048	–	–	–
Cc1cc(C(C)(C)C)cc(C)c1CC1=NCCN1 [Xylometazoline hydrochloride]	0.226 ± 0.0033	0.285 ± 0.0055	0.261 ± 0.01	0.221 ± 0.011	0.164 ± 0.0057	0.161 ± 0.0028	0.272 ± 0.041	0.393 ± 0.066	0.173 ± 0.011	0.252 ± 0.059	0.4501 ± 0.0037	0.413 ± 0.015	0.331 ± 0.011
N[C@@H]1CONC1=O [D-cycloserine]	0.246 ± 0.0051	0.0374 ± 0.00045	0.0389 ± 0.00083	0.277 ± 0.0054	0.155 ± 0.0017	0.132 ± 0.0031	0.252 ± 0.066	0.354 ± 0.081	0.2176 ± 0.0016	0.245 ± 0.044	0.399 ± 0.14	0.0455 ± 0.00047	0.328 ± 0.015
CC1(C)O[C@@H]2C[C@H]3[C@@H]4C[C@H](F)C5=CC(=O)C=C[C@]5(C)[C@@]4(F)[C@@H](O)C[C@]3(C)[C@]2(C(=O)CO)O1 [Fluocinolone acetonide]	0.174 ± 0.0075	0.262 ± 0.01	0.263 ± 0.0058	0.153 ± 0.0083	0.146 ± 0.0019	0.144 ± 0.0033	0.198 ± 0.02	0.401 ± 0.017	0.188 ± 0.019	0.239 ± 0.039	0.591 ± 0.015	0.409 ± 0.0053	0.274 ± 0.0057
O=C1C(CC[S+]([O-])c2ccccc2)C(=O)N(c2ccccc2)N1c1ccccc1 (configuration not stated) [Sulfinpyrazone]	0.167 ± 0.0026	0.244 ± 0.0079	0.241 ± 0.006	0.17 ± 0.01	0.151 ± 0.0048	0.146 ± 0.0031	0.26 ± 0.063	0.316 ± 0.087	0.182 ± 0.0043	0.203 ± 0.023	0.542 ± 0.093	0.38 ± 0.0087	0.33 ± 0.011
CCCc1cc(=O)[nH]c(=S)[nH]1 [Propylthiouracil]	0.241 ± 0.0062	0.289 ± 0.025	0.263 ± 0.0094	0.219 ± 0.034	0.195 ± 0.0092	0.152 ± 0.0063	0.431 ± 0.04	0.45 ± 0.047	0.199 ± 0.0093	0.194 ± 0.019	0.55 ± 0.1	0.41 ± 0.015	0.345 ± 0.043
Cc1ccc(S(=O)(=O)NC(=O)NN2CC3CCCC3C2)cc1 (configuration not stated) [Gliclazide]	0.244 ± 0.012	0.309 ± 0.0099	0.271 ± 0.0064	0.222 ± 0.017	0.192 ± 0.0036	0.177 ± 0.0042	0.298 ± 0.032	0.364 ± 0.071	0.212 ± 0.011	0.28 ± 0.042	0.518 ± 0.074	0.404 ± 0.02	0.372 ± 0.0073
CCCNC(=O)NS(=O)(=O)c1ccc(Cl)cc1 [Chlorpropamide]	0.255 ± 0.0063	0.301 ± 0.007	0.25 ± 0.0077	0.23 ± 0.048	0.184 ± 0.008	0.141 ± 0.0057	0.392 ± 0.035	0.409 ± 0.057	0.234 ± 0.032	0.231 ± 0.0079	0.525 ± 0.065	0.396 ± 0.02	0.3521 ± 0.0031
COc1c(N2C[C@@H]3CCCN[C@@H]3C2)c(F)cc2c(=O)c(C(=O)O)cn(C3CC3)c12 [Moxifloxacin]	0.04227 ± 0.00025	0.04077 ± 0.00035	0.0401 ± 0.0003	0.0415 ± 0.0005	0.04013 ± 0.00012	0.0446 ± 0.0054	0.0511 ± 0.0029	0.052 ± 0.0016	0.04903 ± 0.00038	0.04933 ± 0.00035	0.0539 ± 0.0014	0.05287 ± 0.00031	0.0516 ± 0.0013
C[C@H](O)C(=O)Nc1c(I)c(C(=O)NC(CO)CO)c(I)c(C(=O)NC(CO)CO)c1I [Iopamidol]	0.261 ± 0.011	0.323 ± 0.014	0.287 ± 0.012	0.217 ± 0.0049	0.195 ± 0.0084	0.166 ± 0.0031	0.443 ± 0.035	0.396 ± 0.035	0.221 ± 0.0036	0.249 ± 0.028	0.465 ± 0.036	0.397 ± 0.022	0.338 ± 0.011

Reference: the supplement of paper PMC9262897, “Low-cost anti-mycobacterial drug discovery using engineered E. coli” (Nature Communications, 2022)
